# According to PubChem BioAssay (NCATS):
# Results filed as inconclusive are left out. Active and inactive are the calls of the source. The call rests on the fitted dose curve.
# Test: Primary qHTS for inhibitors of MERS-S pseudo-typed particle cell entry (AID 1479149); further: nearly all actives have a fitted effect of over 60% in size
# Settings: MERS-S pseudotyped particle entry, luciferase; series mostly up to 57.1 µM; activity change, negative = inhibition: at the top concentration
# On the % scale 0 is the no-effect control and ±100 the full control effect.
Compound,outcome,"activity change, negative = inhibition"
C/C=C/c1ccc(O)c(OC)c1,inactive,–
Cc1cccc(N(C)C(=S)Oc2ccc3c(c2)C2CCC3C2)c1 (stereo not given),inactive,–
CCC(C(=O)OCCN1CCOC(c2ccccc2)C1C)c1ccccc1 (stereo not given),–,-25.3% (inactive)
CCN[C@H]1C[C@H](C)S(=O)(=O)c2sc(S(N)(=O)=O)cc21,–,-16.7% (inactive)
CC(O)COc1ccccc1 (stereo not given),inactive,–
CSc1ccc(C(=O)c2[nH]c(=O)[nH]c2C)cc1,inactive,–
C[C@H](N)C(=O)N[C@@H](C)C(=O)NC1[C@H]2CN(c3nc4c(cc3F)c(=O)c(C(=O)O)cn4-c3ccc(F)cc3F)C[C@@H]12 (stereo not given in full),–,-65.9% (inactive)
C/C=C/c1ccc(OC)cc1,inactive,–
CCCc1ncc(C[n+]2ccccc2C)c(N)n1,inactive,–
CN(CCCN1c2ccccc2CCc2ccccc21)CC(=O)c1ccc(Cl)cc1,–,-18.1% (inactive)
CNC1CCCN(c2c(F)cc3c(=O)c(C(=O)O)cn(C4CC4)c3c2OC)C1 (stereo not given),inactive,–
O=C1OC2(c3ccc(O)cc3Oc3cc(O)ccc32)c2ccccc21,inactive,–
C[N+](C)(C)CCCCCCCCCC[N+](C)(C)C,inactive,–
C[N+]1(CC2COC(c3ccccc3)(c3ccccc3)O2)CCCCC1 (stereo not given),inactive [at 26.4 µM],–
O=C(CCCN1CCN(c2ccccn2)CC1)c1ccc(F)cc1,–,-6.16% (inactive)
O=C(Nc1ccc([N+](=O)[O-])cc1)Nc1ccc([N+](=O)[O-])cc1,inactive,–
O=C(O)CCC(=O)c1ccc(-c2ccccc2)cc1,inactive,–
CC1(C)OC[C@@H](COC(=O)CCc2ccc(OC[C@@H](O)CNCCNC(=O)N3CCOCC3)cc2)O1,inactive,–
CC(C)NCC(O)COc1ccc(COCCOC(C)C)cc1 (stereo not given),inactive,–
CC1(C)[C@H](C(=O)O)N2C(=O)C[C@H]2S1(=O)=O,inactive,–

Compound,outcome,"activity change, negative = inhibition"
CC1(C)O[C@@H]2C[C@H]3[C@@H]4C[C@H](F)C5=CC(=O)CC[C@]5(C)[C@H]4[C@@H](O)C[C@]3(C)[C@]2(C(=O)CO)O1,inactive,–
CCC(=O)c1ccc(O)cc1,inactive,–
C/C(=C(/OCCOc1ccc(Cl)cc1)c1ccc(Cl)cc1Cl)n1ccnc1,–,-12.1% (inactive)
C#C[C@]1(OC(C)=O)CC[C@H]2[C@@H]3CCC4=C/C(=N/O)CC[C@@H]4[C@H]3CC[C@@]21CC,inactive,–
Cc1ccc(C(C)OC(=O)C2(C)CCC(C(=O)O)C2(C)C)cc1 (stereo not given),inactive,–
CCOC(=O)NNc1nncc2ccccc12,inactive,–
CC(C)NCCCC1(C(N)=O)c2ccccc2-c2ccccc21,inactive,–
Cc1[nH]c(C)c(Cl)c(=O)c1Cl,inactive [at 26.4 µM],–
N[C@H]1CN(c2c(F)cc3c(=O)c(C(=O)O)cn(C4C[C@@H]4F)c3c2Cl)CC12CC2 (stereo not given in full),inactive,–
CCOC(=O)c1ccc(C#Cc2ccc3c(c2)C(C)(C)CCS3)nc1,inactive,–
C=CC[N+]1([C@H]2C[C@H]3[C@@H]4CC[C@H]5C[C@H](OC(C)=O)[C@@H](N6CCCCC6)C[C@]5(C)[C@H]4CC[C@]3(C)[C@H]2OC(=O)CC)CCCCC1,–,-27.8% (inactive)
O=c1ccc2ccccc2o1,–,-88.9% (inactive)
CC[N+](CC)(CC)CCOC(=O)C(C1CCCC1)C1CCCC1,–,-30.6% (inactive)
CCC1Nc2cc(Cl)c(S(N)(=O)=O)cc2S(=O)(=O)N1 (stereo not given),inactive,–
CCCCCOc1ccc(C2SC(=O)NC2=O)cc1OCC (stereo not given),inactive,–
Cc1cccc(CN2CCN(C(c3ccccc3)c3ccc(Cl)cc3)CC2)c1 (stereo not given),inactive,–
O=C(O)/C=C/c1ccc(Cn2ccnc2)cc1,inactive,–
COc1cc(OC)cc(OC)c1,inactive,–
c1ccc2[nH]c(-c3cscn3)nc2c1,inactive,–
NCC1CCC(C(=O)Oc2ccc(CCC(=O)O)cc2)CC1 (stereo not given),inactive,–

# Test: Primary qHTS for Vero E6 cytotoxicity: counterscreen for inhibitors of SARS-S pseudo-typed particle cell entry (AID 1479150)
# Settings: cell viability; series mostly up to 57.1 µM; activity change, negative = cytotoxicity: at the top concentration
Compound,"activity change, negative = cytotoxicity",outcome
C/C=C/c1ccc(O)c(OC)c1,3.73% (inactive),–
Cc1cccc(N(C)C(=S)Oc2ccc3c(c2)C2CCC3C2)c1 (stereo not given),-4.06% (inactive),–
CCC(C(=O)OCCN1CCOC(c2ccccc2)C1C)c1ccccc1 (stereo not given),–,inactive
CCN[C@H]1C[C@H](C)S(=O)(=O)c2sc(S(N)(=O)=O)cc21,-9.53% (inactive),–
CC(O)COc1ccccc1 (stereo not given),0.827% (inactive),–
CSc1ccc(C(=O)c2[nH]c(=O)[nH]c2C)cc1,–,inactive
C[C@H](N)C(=O)N[C@@H](C)C(=O)NC1[C@H]2CN(c3nc4c(cc3F)c(=O)c(C(=O)O)cn4-c3ccc(F)cc3F)C[C@@H]12 (stereo not given in full),0.417% (inactive),–
C/C=C/c1ccc(OC)cc1,–,inactive
CCCc1ncc(C[n+]2ccccc2C)c(N)n1,–,inactive
CN(CCCN1c2ccccc2CCc2ccccc21)CC(=O)c1ccc(Cl)cc1,-1.65% (inactive),–
CNC1CCCN(c2c(F)cc3c(=O)c(C(=O)O)cn(C4CC4)c3c2OC)C1 (stereo not given),–,inactive
O=C1OC2(c3ccc(O)cc3Oc3cc(O)ccc32)c2ccccc21,–,inactive
C[N+](C)(C)CCCCCCCCCC[N+](C)(C)C,–,inactive
C[N+]1(CC2COC(c3ccccc3)(c3ccccc3)O2)CCCCC1 (stereo not given),-19.6% [at 26.4 µM] (inactive),–
O=C(CCCN1CCN(c2ccccn2)CC1)c1ccc(F)cc1,–,inactive
O=C(Nc1ccc([N+](=O)[O-])cc1)Nc1ccc([N+](=O)[O-])cc1,–,inactive
O=C(O)CCC(=O)c1ccc(-c2ccccc2)cc1,–,inactive
CC1(C)OC[C@@H](COC(=O)CCc2ccc(OC[C@@H](O)CNCCNC(=O)N3CCOCC3)cc2)O1,–,inactive
CC(C)NCC(O)COc1ccc(COCCOC(C)C)cc1 (stereo not given),–,inactive
CC1(C)[C@H](C(=O)O)N2C(=O)C[C@H]2S1(=O)=O,–,inactive

Compound,"activity change, negative = cytotoxicity",outcome
CC1(C)O[C@@H]2C[C@H]3[C@@H]4C[C@H](F)C5=CC(=O)CC[C@]5(C)[C@H]4[C@@H](O)C[C@]3(C)[C@]2(C(=O)CO)O1,2.98% (inactive),–
CCC(=O)c1ccc(O)cc1,–,inactive
C/C(=C(/OCCOc1ccc(Cl)cc1)c1ccc(Cl)cc1Cl)n1ccnc1,–,inactive
C#C[C@]1(OC(C)=O)CC[C@H]2[C@@H]3CCC4=C/C(=N/O)CC[C@@H]4[C@H]3CC[C@@]21CC,–,inactive
Cc1ccc(C(C)OC(=O)C2(C)CCC(C(=O)O)C2(C)C)cc1 (stereo not given),-0.416% (inactive),–
CCOC(=O)NNc1nncc2ccccc12,-0.249% (inactive),–
CC(C)NCCCC1(C(N)=O)c2ccccc2-c2ccccc21,–,inactive
Cc1[nH]c(C)c(Cl)c(=O)c1Cl,-3.65% [at 26.4 µM] (inactive),–
N[C@H]1CN(c2c(F)cc3c(=O)c(C(=O)O)cn(C4C[C@@H]4F)c3c2Cl)CC12CC2 (stereo not given in full),–,inactive
CCOC(=O)c1ccc(C#Cc2ccc3c(c2)C(C)(C)CCS3)nc1,2.87% (inactive),–
C=CC[N+]1([C@H]2C[C@H]3[C@@H]4CC[C@H]5C[C@H](OC(C)=O)[C@@H](N6CCCCC6)C[C@]5(C)[C@H]4CC[C@]3(C)[C@H]2OC(=O)CC)CCCCC1,-3.17% (inactive),–
O=c1ccc2ccccc2o1,–,inactive
CC[N+](CC)(CC)CCOC(=O)C(C1CCCC1)C1CCCC1,–,inactive
CCC1Nc2cc(Cl)c(S(N)(=O)=O)cc2S(=O)(=O)N1 (stereo not given),–,inactive
CCCCCOc1ccc(C2SC(=O)NC2=O)cc1OCC (stereo not given),2.17% (inactive),–
Cc1cccc(CN2CCN(C(c3ccccc3)c3ccc(Cl)cc3)CC2)c1 (stereo not given),3.81% (inactive),–
O=C(O)/C=C/c1ccc(Cn2ccnc2)cc1,-4.55% (inactive),–
COc1cc(OC)cc(OC)c1,–,inactive
c1ccc2[nH]c(-c3cscn3)nc2c1,-11.3% (inactive),–
NCC1CCC(C(=O)Oc2ccc(CCC(=O)O)cc2)CC1 (stereo not given),–,inactive
